Screening data deposited in PubChem BioAssay by The Scripps Research Institute Molecular Screening Center.
SMARCA2 activ: increases SMARCA2 function in MMTV reporter cells; MG213 cells, MMTV-luciferase reporter, dexamethasone, overnight; activation, % at 9.1 µM; hit rate 1% among 370,000; in the data active means activation above about 7.8%
hcDAF12 agonist: activates DAF-12 receptor from parasite H. contortus; AID 652067; activation, % at 6.8 µM; hit rate 1.4% among 370,000; HEK293 hcDAF-12 lit1-tk-luc reporter, luminescence; 0% DMSO, 100% Δ7-dafachronic acid;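 active means activation above the mean of all tested compounds plus 3 SD, cut at about 5.5% in these data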
ssDAF-12 act: activates DAF-12 receptor from parasite S. stercoralis; HEK293 ssDAF-12/GRIP1 lit1-tk-luc reporter, luminescence; % of 3 µM dafachronic acid response; activation, % at 6.8 µM; hit rate 1% among 370,000;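 active means activation above the mean over all tested compounds plus 3 SD, cut at about 0.9% in these data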
DAX1 StAR inh: DAX1 (NR0B1) inhibition, primary screen. HEK293T StAR-luciferase reporter, SF-1/DAX-1 repression relief. inhibition, % at 6.8 µM. hit rate 1.1% among 370,000. AID 652010;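 active means inhibition above the mean over all tested compounds plus 3 SD, cut at about 3.6% in these data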;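 further: higher inhibition means more luminescence from relief of DAX-1 repression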
hgDAF-12 ag: activates the H. glycines DAF-12 receptor ligand-binding domain | HEK293 GAL4-hgDAF12 UAS-luciferase reporter, agonist luminescence; normalized to butyrate control | activation, % at 6.8 µM | hit rate 1.8% among 370,000;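 active means activation above a cutoff set at the mean of all screened compounds plus 3 SD, cut at about 10% in these data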
LXRb hcDAF ctr: activates human LXR-beta, counter-screen for hcDAF-12 agonists; shares compounds with hcDAF12 agonist; activation, % at 6.8 µM; HEK293 Gal4-LXR tk-luc reporter, luminescence, 24 h; normalized: DMSO 0%, positive control 100%; 3,400 tested, under 10 active;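 active means mean percent activation of the reporter above a cutoff set as the average over tested compounds plus their standard deviation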
Target sequence (P55055 whole entry, looked up, the tested form may be a part): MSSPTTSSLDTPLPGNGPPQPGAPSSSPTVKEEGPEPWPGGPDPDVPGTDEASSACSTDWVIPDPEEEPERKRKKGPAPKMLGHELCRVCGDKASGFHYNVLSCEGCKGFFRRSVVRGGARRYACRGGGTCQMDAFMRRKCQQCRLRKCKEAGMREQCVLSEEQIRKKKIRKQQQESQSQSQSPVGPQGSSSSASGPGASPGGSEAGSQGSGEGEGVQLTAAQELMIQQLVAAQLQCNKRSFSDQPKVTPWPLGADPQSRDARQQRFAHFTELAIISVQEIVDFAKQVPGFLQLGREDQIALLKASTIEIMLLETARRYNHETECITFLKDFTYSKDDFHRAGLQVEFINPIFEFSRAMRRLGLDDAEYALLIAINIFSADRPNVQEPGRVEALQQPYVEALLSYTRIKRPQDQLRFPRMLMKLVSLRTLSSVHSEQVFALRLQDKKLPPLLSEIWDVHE
hcDAF12 conf: hcDAF-12 agonism, confirmation assay; shares compounds with hcDAF12 agonist; HEK293 hcDAF-12 lit1-tk-luc reporter, luminescence; % of Δ7-dafachronic acid response; activation, % at 6.8 µM; hit rate 61% among 3,400; AID 743032;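 active means mean activation across triplicate tests above the threshold derived from the earlier primary screen, cut at about 5.5% in these data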
Each line names hits and unclear results; the compound was inactive in the other large screens (follow-up assays come after a bar, where shown). Shown are actives, neighbours in structure and some others; about 4.2% of the full set was active somewhere.

CC1CCN(C(=O)COC(=O)c2ccc3c(c2)OCCO3)CC1	none
O=[N+]([O-])c1ccc(-c2ccc(C=Nc3cccc4ccccc34)o2)cc1	hcDAF12 agonist 6.8 | LXRb hcDAF ctr inactive | hcDAF12 conf inactive
Cc1nn(-c2ccccc2)c2sc(C(=O)NC3CCCc4ccccc43)cc12 (stereo unspecified)	none
Clc1ccc(/C=C/c2ncc3ccccn23)cc1	hcDAF12 agonist 11.0, ssDAF-12 act 1.6, hgDAF-12 ag 11.4 | LXRb hcDAF ctr inactive | hcDAF12 conf inactive
CCN(CC)CCn1c2c(c(SCC(=O)Nc3nc4ccc(C)cc4s3)nc1=O)CCC2	none
Cn1c(C(=O)Nc2ccc(Cl)cc2)cc2cc(Cl)ccc21	hcDAF12 agonist 8.3 | LXRb hcDAF ctr inactive | hcDAF12 conf 7.9
Cc1ccc(O)c(-c2cc(-c3ccccc3F)[nH]n2)c1	hcDAF12 agonist 11 | LXRb hcDAF ctr inactive | hcDAF12 conf 9.4
CCn1c(C)cc(/C=C2/SC(=O)N(C(C)C(=O)OC)C2=O)c1C (stereo unspecified)	none
COc1ccc2c(c1OC)C(=O)N1C(C(=O)O)Cc3c([nH]c4ccccc34)C21 (stereo unspecified)	hcDAF12 agonist 8.8 | LXRb hcDAF ctr inactive | hcDAF12 conf inactive
Cc1cc2nc(-c3ccccc3)c(CC3CCCCC3)n2c(C)c1Br	hcDAF12 agonist 6.9, ssDAF-12 act 0.9 | LXRb hcDAF ctr inactive | hcDAF12 conf inactive
O=C(Nc1ccc(F)c([N+](=O)[O-])c1)C(=O)c1c(O)[nH]c2ccccc12	hcDAF12 agonist 6.9 | LXRb hcDAF ctr inactive | hcDAF12 conf inactive
Cc1cccnc1Nc1nc(-c2ccc(O)cc2)cs1	none
CCOc1ccc(C(=O)NCCc2ccccc2)cc1	hcDAF12 agonist 6.6, DAX1 StAR inh 5.7 | LXRb hcDAF ctr inactive | hcDAF12 conf 9.2
Cc1ccc(-c2nc3cc(Cl)ccc3o2)cc1	hcDAF12 agonist 8.2, ssDAF-12 act 0.9 | LXRb hcDAF ctr inactive | hcDAF12 conf 16.1
COc1ccc(CCNC(=O)CCNC(=O)c2ccco2)cc1	hcDAF12 agonist 6.8 | LXRb hcDAF ctr inactive | hcDAF12 conf inactive
COC(=O)[C@]12C[C@H](CC(=O)NCc3cccs3)C(=O)N(Cc3ccccc3)C1=C[C@H](C1CCCC1)O[C@@H]2C	none
COc1ccc(C=C(c2nc3ccccc3s2)c2nc3ccccc3s2)cc1O	none
CCOC(=O)C1=NOC(C(=O)Nc2nccs2)(C(=O)C2CC2)C1 (stereo unspecified)	none
Cc1cc(N/N=C/c2ccccc2O)nc(-c2ccccc2O)n1	none
CCN(CC)S(=O)(=O)c1ccc(-c2nnc3sc4cccc(C)c4n23)cc1	hcDAF12 agonist 7.1 | LXRb hcDAF ctr inactive | hcDAF12 conf inactive
c1ccc2c(c1)nc(-c1ccncc1)n2CCNc1nc(CN2CCCCC2)cs1	none
O=C(NC(=S)Nc1nc2c(ccc3ccccc32)s1)c1cccs1	hcDAF12 agonist 9.0 | LXRb hcDAF ctr inactive | hcDAF12 conf 5.9
O=c1c2cc([N+](=O)[O-])ccc2sn1-c1ccccc1	none
COC(=O)N1C[C@H](OC(=S)Nc2ccc(OC)cc2OC)[C@H]2C[C@@H]1c1ccccc1O2	none
O=C(O)c1cc(-c2c[nH]c3ccccc23)nc2ccc3ccccc3c12	hcDAF12 agonist 9.1 | LXRb hcDAF ctr inactive | hcDAF12 conf 5.8
COc1ccc(-c2nnc(SCC(=O)Nc3ccc4cn[nH]c4c3)n2Cc2ccco2)cc1	hcDAF12 agonist 7.4 | LXRb hcDAF ctr inactive | hcDAF12 conf inactive
O=C1C(c2ccnc3ccccc23)=C(O)c2ccccc21	hcDAF12 agonist 26, ssDAF-12 act 3.3, hgDAF-12 ag 16 | LXRb hcDAF ctr inactive | hcDAF12 conf 20
O=C(/C=C/c1c(F)cccc1Cl)Nc1cccnc1	hcDAF12 agonist 7.1, hgDAF-12 ag 11 | LXRb hcDAF ctr inactive | hcDAF12 conf 6.8
Oc1ccccc1-c1csc(-c2ccccc2)n1	hcDAF12 agonist 14, ssDAF-12 act 5.1, hgDAF-12 ag 20 | LXRb hcDAF ctr inactive | hcDAF12 conf 15
CC(=NNc1nc2ccccc2s1)c1ncccn1	hcDAF12 agonist 11.2, hgDAF-12 ag 12.4 | LXRb hcDAF ctr inactive | hcDAF12 conf inactive
CC(=O)c1c(C)[nH]c(C(=O)Nc2cc(S(=O)(=O)N3CCCCC3)ccc2C)c1C	none
O=C(CCC1CCCCC1=O)c1ccccc1 (stereo unspecified)	none
Cc1ccc(C(=O)Nc2cccc(-c3cnc4ccccc4n3)c2)cc1	none
COCc1cc(C)nc(SCC(=O)Nc2nc(C)cs2)c1C#N	hcDAF12 agonist 9.7 | LXRb hcDAF ctr inactive | hcDAF12 conf 6.3
COc1ccccc1Cc1c(-c2ccc(F)cc2)nc2ccc(Cl)cn12	hcDAF12 agonist 7.0, DAX1 StAR inh 4.0, hgDAF-12 ag 11 | LXRb hcDAF ctr inactive | hcDAF12 conf inactive
Cn1ccsc1=NC(=O)c1ccc(OC(F)(F)F)cc1	hcDAF12 agonist 8.2 | LXRb hcDAF ctr inactive | hcDAF12 conf inactive
C[C@H]1Cn2cnc(C(=O)Nc3cccc(Cl)c3)c2C(=O)N1	none
O=C(Nc1nc2c(ccc3ccccc32)s1)c1ccco1	hcDAF12 agonist 6.7 | LXRb hcDAF ctr inactive | hcDAF12 conf inactive
COc1ccc(OC)c(C2CC(=O)N3CN(c4ccccc4F)CSC3=C2C#N)c1 (stereo unspecified)	hcDAF12 agonist 6.8 | LXRb hcDAF ctr inactive | hcDAF12 conf inactive
C/C(=C\C(=S)Nc1ccccc1)Nc1ccc2ccccc2c1	hcDAF12 agonist 6.9 | LXRb hcDAF ctr inactive | hcDAF12 conf inactive
O=C(NCc1cccs1)C1CCN(S(=O)(=O)c2cccc3ccccc23)CC1	none
O=C(Nc1ccc(Cl)cc1)c1csc([C@@H]2C[C@H](O)[C@@H](CO)O2)n1	none
Cc1cc(C(=O)Cn2nnc3ccccc3c2=O)c(C)n1Cc1cccs1	hcDAF12 agonist 8.4, ssDAF-12 act 0.9 | LXRb hcDAF ctr inactive | hcDAF12 conf 12
O=C(c1cc(-c2ccc(O)cc2)on1)N1CCc2ccccc2C1	none
Cc1ccc(-c2nc3c4ccccc4ccn3c2CC2CCCCC2)cc1	hcDAF12 agonist 7.5, ssDAF-12 act 2.5, hgDAF-12 ag 11.0 | LXRb hcDAF ctr inactive | hcDAF12 conf 6.2
CC(=O)Nc1ccc(S(=O)(=O)Nc2nc3ccccc3s2)cc1	none
Cn1c(=O)[nH]c(=O)c2c1nc(CN1CCN(c3cccc(Cl)c3)CC1)n2CCc1ccccc1	none
COc1ccc2[nH]cc(C(=O)CNc3nc(C)cs3)c2c1	hcDAF12 agonist 7.3 | LXRb hcDAF ctr inactive | hcDAF12 conf 7.6
C/C(=N/NC(=O)c1cccs1)c1cccs1	hcDAF12 agonist 6.9, hgDAF-12 ag 12.7 | LXRb hcDAF ctr inactive | hcDAF12 conf inactive
O=C(C1CCN(S(=O)(=O)c2ccc3[nH]c(=O)oc3c2)CC1)N1CCCN(Cc2ccccc2)CC1	none
C=CCCC1CN(CC=C)S(=O)(=O)c2c(F)cccc2O1 (stereo unspecified)	none
